Our source for the growth values is PubChem BioAssay (NCI).

Molecules are shown by their SMILES. “And” between values parts separate entries of the source, which are not always exact repeats. Equal entries are not always repeated. This is part of a sample that, as a whole, favours compounds with a hit. Of some 83,000 tested, about 20% had one in any assay.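 Single-dose data. Exposure time 48 hours. Values below 10 considered active.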 A number with no mark means an inactive call. The source made the active and inactive calls.

This assay concerns HL-60(TB) leukemia. As to the kind of experiment: NCI-60 one-dose screen, 48 h (100 = growth as untreated, 0 = no growth, -100 = all killed). The conditions noted are these: 10 µM unless noted.
`COc1ccc2c(c1)c(-c1cc(N)n3nc(-c4c[nH]c5ccccc45)cc3n1)cn2C`: the growth was -32.4% (active).
In the case of `CN1C(=O)N(C)C2SC(N/N=C/c3ccccc3F)=NC21` (configuration not stated), the growth was 1.5% (active).
In the case of `COc1ccc(N2N=C(c3ccc4c(c3)OCO4)CC2c2cccc(NC(=O)CCNS(=O)(=O)c3ccc(Cl)cc3)c2)cc1` (configuration not stated), the growth was 34.4%.
Regarding `O=C1CCC(N2C(=O)c3cccc(NCCOCCOCCOCCC(=O)NCCCC(=O)NC(c4ccc5c(c4)OCO5)c4cc(Cl)c5cccnc5c4O)c3C2=O)C(=O)C1` (configuration not stated), the growth was -14.1% (active).
Turning to `CC1CN(c2oc(-c3ccc([N+](=O)[O-])cc3)nc2C#N)CC(C)O1` (configuration not stated), the growth was 95%.
In the case of `O=C(NN1C(=O)/C(=C/C=C/c2ccc([N+](=O)[O-])o2)SC1=S)c1ccc(Cl)cc1` it was -7.52% (active); in that of `CC1(C)CC(=O)C2=C(C1)OC(N)=C(c1nc3ccccc3[nH]1)C2c1ccc(Cl)cc1` (configuration not stated), 22% and 106%; in that of `COc1ccc(/C=C/C(=O)c2ccc(S(=O)(=O)NCCNc3nc(N(C)C)nc(N4CCOCC4)n3)cc2)cc1`, 67.1%.
For `CC(C)C(C(=O)O)n1c(O)c(/C=C2/C=c3cc4c(cc3=NC2=O)OCO4)sc1=S` (configuration not stated), the growth was 105%.
Consider `Cc1ccc(-c2nc(C#N)c(S(=O)(=O)N3CCN(S(=O)(=O)c4ccccc4)CC3)o2)cc1`, for which the growth is -44.9% (active).
In the case of `C#CCOc1cc(N(CC)CC)ccc1C(C(=O)NC(C)(C)C)N(C(=O)C1CCc2cc(F)ccc2O1)c1ccc(F)cc1` (configuration not stated), the growth is 3.9% (active).
Consider `COC(=O)c1c(C(=O)OC)c2ccc3c4ccccc4ccc3n2c1C(=O)OC`, for which the growth is 111%.
